Assay outcomes from PubChem BioAssay.
Shown are actives, neighbours in structure and some others; about 21% of the full set was active somewhere.
Cycloheximide cs – affects cycloheximide protein synthesis inhibition readout, counter-screen. max response, %. cell reporter, cycloheximide protein synthesis inhibition counterscreen. AID 2314. hit rate 12% among 300,000; in the data active means max response mostly above about 13%, no sharp cut-off; inactive means mostly below about 14%; further: read at 38.3 µM for the half of the compounds with a filed dose
HCMV inh – blocks human cytomegalovirus replication; HFF cells, HCMV-luciferase reporter, 72 h; stronger effect = lower value; activity change, negative = inhibition, % at 57.5 µM; hit rate 4.5% among 410,000; AID 1259415; in the data active means activity change below about -60%; inconclusive means no clear call, values can overlap the other calls; inactive means above about -39%
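Human foreskin fibroblasts infected with luciferase-reporter HCMV at MOI 1 PFU/cell, compounds at two doses. Luciferase measured 72 h post infection; normalized to buffer-only basal and Salinomycin (10uM) controls.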
Pf growth 96h – P. falciparum growth inhibition at 96 hour, primary screen for plastid delayed-death inhibitors; AID 504834; P. falciparum luciferase reporter growth, 96 h; Potency, µM (doses to about 28.7 µM), usual class: inhibitors; hit rate 6.9% among 320,000
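P. falciparum expressing integrated firefly luciferase grown in erythrocytes (2% hematocrit, 0.05% parasitemia final) with compounds for 96 hours at 37 C, 5% CO2. Growth inhibition read as loss of luminescence after adding luciferase detection reagent.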
Shiga inhibitor – blocks Shiga toxin action in Vero cells; hit rate 9.2% among 290,000; Vero cells, Shiga toxin protein synthesis inhibition reporter; inhibition, % at 38.7 µM; in the data active means inhibition mostly above about 28%, no sharp cut-off; inactive means mostly below about 43%
Pf growth 48h – inhibits P. falciparum growth in the first generation, 48 h. Potency, µM (doses to about 28.7 µM), most hits filed as inhibitors. P. falciparum luciferase growth in erythrocytes, 48 h. hit rate 5.9% among 310,000
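In quantitative HTS format, infected erythrocytes bearing luciferase-reporter parasites were treated for a single generation at 37 C. Luminescence after adding detection reagent served as the growth measure.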
HCV inhibitor – blocks hepatitis C virus; Huh7.5.1 HCVcc-Cre infection, luciferase reporter, 44 h; Potency, µM (series often up to 41.8 µM), most hits filed as inhibitors; hit rate 3.4% among 340,000; AID 651820
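Cells (1,000/well) were plated 4 h before compound, then infected with HCVcc-Cre virus (~0.5 moi). After 44 h further culture, infection was read as luciferase luminescence following a 15 min substrate incubation at room temperature.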
Each line names hits and unclear results; the compound was inactive in the other large screens; ! = not active in a repeat. Unless noted, the call rests on the fitted dose curve; in most records, active means well fitted inhibition curve with a large enough effect; inconclusive means small, poorly fitted or top-dose-only effect, or another doubt; inactive means no such curve, though single readings can be large or run the other way.

COc1cccc(NC(=O)CN2CCSc3ccccc32)c1	none
COCC(=O)Nc1ccccc1C(=O)Nc1ccc(OC)cc1	Cycloheximide cs 22, Shiga inhibitor 51
COc1ccc(Nc2nc(N)nc(CSc3nnc(N)s3)n2)cc1	Cycloheximide cs 26 (no result: Pf growth 48h)
CN(C)C1NC(=O)c2cc(-c3ccccc3)sc2N1 (stereo not given)	Cycloheximide cs 17, HCV inhibitor inconclusive
COc1cc(C(=O)NCC(=O)N/N=C/c2ccco2)cc(OC)c1OC	none
O=C(Cn1cnc2c(cnn2-c2ccccc2)c1=O)OCc1ccccc1	Cycloheximide cs 30, Shiga inhibitor 76
O=C(c1ccccc1)N1CCN(CC(O)COc2ccc(Br)cc2)CC1 (stereo not given)	Pf growth 96h 9.28µM (no result: Shiga inhibitor)
COc1ccc(Nc2nc(N)nc(SCc3nnc(C)s3)n2)cc1	Cycloheximide cs 25, Pf growth 96h inconclusive
O=C1NCCN1c1ccccc1	HCMV inh -79 (no result: Cycloheximide cs, Pf growth 96h, Shiga inhibitor, Pf growth 48h)
Cc1ccc(C(=O)N[C@H](C(=O)N2CCN(c3ccccc3F)CC2)C(C)C)cc1	Pf growth 96h inconclusive, Pf growth 48h inconclusive
Cc1ccc(NCC(=O)N/N=C/c2cc3ccccc3nc2Cl)cc1	Pf growth 48h inconclusive
CC(C)c1ccccc1NC(=O)COC(=O)c1c2c(nc3ccccc13)CCN(Cc1ccccc1)C2	Pf growth 96h 13µM, Pf growth 48h 8.3µM, HCV inhibitor inconclusive
O=S(=O)(Cc1ccc(Cl)cc1)N1CCN(Cc2ccccc2)CC1	Pf growth 96h inconclusive
Cc1ccc(NC(=O)COc2ccccc2[N+](=O)[O-])nc1	Shiga inhibitor 56
COc1ccc(NC(=S)NNc2ccc(C(=O)O)cc2)cc1	Cycloheximide cs 42, HCMV inh inconclusive
Cc1ccc(C2NC(=NCc3ccccc3)Nc3nc(C)cc(=O)n32)cc1 (stereo not given)	none
C/C(=N\NC(=O)c1cc(C)nc2ccccc12)c1ccccn1	HCMV inh -114.1, Pf growth 96h 3.29µM, Pf growth 48h 3.7µM, HCV inhibitor 2.82µM (no result: Cycloheximide cs, Shiga inhibitor)
CCCCC(CC(O)COCCC)c1n[nH]c(=S)n1-c1ccccc1 (stereo not given)	none
O=C(O)c1cccc(COc2ccc3c(c2)CCC3)c1	Cycloheximide cs 35, Pf growth 48h inconclusive
Cc1ccc(OCCn2cc(Br)c(=O)[nH]c2=O)cc1	Pf growth 96h 9.3µM
CCOc1ccc(S(=O)(=O)Nc2ccccc2C(=O)N2CCCC2)cc1	HCMV inh inconclusive
Cc1ccc(N(CC(=O)NCC(O)c2ccccc2)S(=O)(=O)c2ccc(C)cc2)cc1 (stereo not given)	none
CCOc1ccc(OCC)c(NC(=O)CN2CCN(CC(=O)NC(C)C)CC2)c1	Pf growth 96h 13.1µM
Cc1ccc(C)c(NC(=O)CSc2cccc3cccnc23)c1	Pf growth 96h inconclusive
O=C1CCN(Cc2ccccc2)C=C1c1cccc(O)c1	HCV inhibitor inconclusive (no result: Cycloheximide cs, Pf growth 96h, Shiga inhibitor, Pf growth 48h)
O=C(Cn1cc([N+](=O)[O-])cn1)Nc1ccccn1	Pf growth 96h inconclusive
CCOc1ccc(-c2cc(C)[n+](CCO)c(-c3ccc(OCC)cc3)c2)cc1	HCMV inh -77, Pf growth 96h inconclusive, Pf growth 48h inconclusive
COc1ccc(C(C(=O)NC2CCCCC2)N(CC2CCCO2)C(=O)CCCC(=O)Nc2ccccn2)cc1 (stereo not given)	Pf growth 48h inconclusive
O=C(Nc1ccc(Cl)c(Cl)c1)OCc1cncs1	Cycloheximide cs 39, Shiga inhibitor 42 (no result: Pf growth 48h)
CC(=O)N1c2ccc(S(=O)(=O)N3CCOCC3)cc2CC1C (stereo not given)	Pf growth 96h inconclusive
CCn1cnc2cc(NCc3ccccc3Cl)ccc21	Cycloheximide cs 36, Pf growth 96h 1.5µM, Shiga inhibitor 67
